This note sets out measurements from PubChem BioAssay AID371 (SRMLSC, 2006).

“And” between values parts separate entries of the source, which are not always exact repeats. Equal values may be shown once. The campaign covered roughly 3,300 compounds. About 280 (8.5%) were called active. The sample as a whole holds a higher share of actives than the screen did. Unmarked numbers belong to inactive results.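 How the source made its calls: active means mean growth inhibition over the two runs of 50% or more; inactive means mean growth inhibition under 50%.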

The assay is described as follows: A549 NSCLC cell proliferation inhibitors – ATP luminescence, human non-small cell lung line, primary screen (AID 371).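 Further: compound exposure lasted 72 h before the ATP read; 0% = untreated cell signal and 100% = no luminescence left.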 Conditions: at 10 µM, stronger effect = higher value.
Consider `CCOC(=O)CSC1=C(C#N)C(c2ccc(OC)cc2)C2=C(CC(C)(C)CC2=O)N1` (configuration not stated), for which the growth inhibition is 9.46%.

In the case of `CCOC(=O)CNC(=O)CCCCCC(=O)NCC(=O)OCC`, the growth inhibition is -12.7%.

Consider `Cc1ccc2[nH]c3c(N4CCN(Cc5ccc6c(c5)OCO6)CC4)ncnc3c2c1`, for which the growth inhibition was 83.9% (active).

For the compound `O=C1CCCN1c1ccc(S(=O)(=O)NCc2ccco2)cc1`, the growth inhibition is 0.41%.

As for `CC(C)(C)OC(=O)N1CC=C2C(C#N)=C(N)C(C#N)(C#N)[C@H](c3cccnc3)[C@H]2C1`, the growth inhibition is 9.35%.

`Clc1cccc(-c2nn3c(COc4ccccc4)nnc3s2)c1`: the growth inhibition was -1.72%.

Turning to `COc1ccccc1N(Cc1cc2cccc(C)c2[nH]c1=O)C(=O)C(C)C`, the growth inhibition was 12.1%.

Consider `O=C1CC(c2ccco2)CC(O)=C1C=NCCN1CCN(C2CC(=O)N(c3ccccc3)C2=O)CC1` (configuration not stated), for which the growth inhibition is 11.7%.

On to `CN1CC2(C)CN(C(c3ccccc3)c3ccccc3)CC(C)(C1)C2O` (configuration not stated), for which the growth inhibition was 6.36%.

With `O=c1[nH]c(CN2CCCCC2)nc2c1C1(CCCC1)Cc1ccccc1-2`, the growth inhibition is 2.71%.

On to `Cc1cccc(OCC(=O)NCC(=O)n2nc(C)cc2C)c1`, for which the growth inhibition is 1.47%.

Regarding `CN(C)CCCN1c2ccccc2Sc2ccccc21`, the growth inhibition was 29.4%.

As for `O=S1CCCSC1c1cccnc1` (configuration not stated), the growth inhibition is -0.58%.

On to `Cc1ccc(S(=O)(=O)c2cc3c(=O)n4cccc(C)c4nc3n(CC3CCCO3)c2=N)cc1` (configuration not stated), for which the growth inhibition was 7.96%.

For `c1ccc(-c2nnc(OCCN3CCOCC3)c3ccccc23)cc1`, the growth inhibition was -0.08%.

As for `COC(=O)c1cc2c(=O)n3cccc(C)c3nc2n(Cc2cccnc2)c1=N`, the growth inhibition is 2.48%.

`Nc1ncnc2nc(SCc3ccccc3)[nH]c12`: the growth inhibition was 13.6%.

In the case of `CCCc1[nH]n(-c2nc3ccccc3s2)c(=O)c1C=NCCN1CCOCC1`, the growth inhibition was 3.16%.

As for `CN1CCN(C2=Nc3ccccc3Oc3ccc(Cl)cc32)CC1`, the growth inhibition was 18.5%.

On to `COc1ccc(C(=O)C(CN2CCCC2)c2ccccc2)cc1` (configuration not stated), for which the growth inhibition is 88.2% (active).

In the case of `O=C(Nc1ccccn1)NC(C(F)(F)F)C(F)(F)F`, the growth inhibition is 0.87%.

With `O=C(O)CC(NCc1ccco1)C(=O)OCC1CCCO1` (configuration not stated), the growth inhibition was 0.9%.

On to `COC(=O)CC1=C(C(=O)OC)C(c2ccncc2)C(C#N)=C(N)O1` (configuration not stated), for which the growth inhibition is 3.31%.

As for `CC(C)OC(=O)c1c2nc3ccccc3nc2n2c1[nH]c(=O)c1ccccc12`, the growth inhibition is 60.3% (active).

In the case of `Cc1cc(=O)oc(C)c1C(=O)NCC(C)NC(=O)c1c(C)cc(=O)oc1C` (configuration not stated), the growth inhibition is 0.25%.

For `CC(C)OC(=O)[C@H]1[C@H](c2ccc(Cl)cc2)[C@@](C#N)(C(N)=O)[C@@H]2C=CC(C(N)=O)=CN21`, the growth inhibition was 6.9%.

In the case of `Cc1cc(C)n(-c2nnc(C)n2/N=C/c2ccccc2F)n1`, the growth inhibition is -1.21%.

Regarding `COc1cc(C)nc(Oc2ccc(OCCOc3ccc(C)cc3)nn2)n1`, the growth inhibition was 6.13%.

Regarding `COc1ccc(OC)c(NS(=O)(=O)c2ccc(N3CCCC3=O)cc2)c1`, the growth inhibition was 62.5% (active).

Regarding `CCSc1nnc(NC(=O)C(C)(C(F)(F)F)C(F)(F)F)s1`, the growth inhibition was 61.8% (active).

`N#CCSc1nc2c(c(=O)n1Cc1ccco1)C1(CCCC1)Cc1ccccc1-2`: the growth inhibition is 30.2%.

As for `CSc1ccc2c(c1)N(CCC1CCCCN1C)c1ccccc1S2` (configuration not stated), the growth inhibition was 93.4% (active).

For the compound `CCC(C)Nc1nc(OC)nc(N(C)C#N)n1` (configuration not stated), the growth inhibition was -4.98%.

On to `CCN(CC)CC(=O)Nc1c(C)cccc1C`, for which the growth inhibition was -1.4% and -6.03%.

For `COc1ccc2[nH]c(C)c(C(=O)CN3CCOCC3)c2c1`, the growth inhibition is -6.74%.

For the compound `CCCOc1ccc(C(C)=O)cc1CSCCC#N`, the growth inhibition is 8.19%.

As for `Cc1cc(=O)oc(C)c1C(=O)NCC(C)C`, the growth inhibition is -13.9%.

Regarding `Cn1c(=O)c2c3c(sc2n2c(SCC(N)=O)nnc12)CC(C(C)(C)C)CC3` (configuration not stated), the growth inhibition is 69.8% (active).

Regarding `O=C1c2ccccc2C(=O)N1CC1c2ccccc2CCN1C(=O)N1CCOCC1` (configuration not stated), the growth inhibition is 5.08%.

With `Cc1cc(/C(O)=C2\C(=O)C(=O)N(CCN(C)C)C2c2ccncc2)ccc1OCc1ccccc1` (configuration not stated), the growth inhibition is 2.4%.

As for `O=C(c1ccc(=O)oc1)N1CCN(C(c2ccccc2)c2ccccc2)CC1`, the growth inhibition is 41.2%.

Regarding `COc1ccc(C2/C(=C(\O)c3ccc4c(c3)OCCO4)C(=O)C(=O)N2CCCN(C)C)cc1` (configuration not stated), the growth inhibition was -19.3%.

In the case of `Cc1cccc(OCCN2CSC(=S)N(C)C2)c1`, the growth inhibition is 51.6% (active).

In the case of `OC1(c2cccc(C(F)(F)F)c2)CCN(c2ncnc3c2[nH]c2ccccc23)CC1`, the growth inhibition was 92.4% (active).

For the compound `CCOC(=O)C1=C(N)N2C(=O)CSC2=C(C(=O)OC)C1`, the growth inhibition is -0.01%.

On to `C[C@]12CC[C@@H]3c4ccc(OC(=O)c5ccccc5)cc4CC[C@H]3[C@@H]1CC[C@@H]2O`, for which the growth inhibition is 73.8% (active).

On to `Cc1cccc(C)c1OCC(=O)Nc1cccc(-c2nnc(-c3ccccc3)o2)c1`, for which the growth inhibition is 53% (active).

For the compound `COc1cccc(C2C(C#N)=C(N)Oc3cc(C)[nH]c(=O)c32)c1OC` (configuration not stated), the growth inhibition was 2.31%.

For `CCOC(=O)c1c(CNCCN(CC)CC)n(C)c2cc(Br)c(OC)cc12`, the growth inhibition is 33.7%.

Regarding `CCOC(=O)CC1=C(C(=O)OCC)C(c2ccc(OC)c(OC)c2)C(C#N)=C(N)O1` (configuration not stated), the growth inhibition is -2.02%.

Consider `CCN(CC)CCN1C(=O)C(O)=C(C(=O)c2cc3ccccc3o2)C1c1cccnc1` (configuration not stated), for which the growth inhibition was -1.01%.

`Clc1ccc(-n2ncc3c(NCc4ccco4)ncnc32)cc1`: the growth inhibition was 51.6% (active).

Turning to `CCOc1ccc2c(C)nc(NC3=NC(C)(C)C=C(C)N3)nc2c1`, the growth inhibition is 72% (active).

On to `COc1ccccc1C(=O)N1CCN(Cc2ccc3c(c2)OCO3)CC1`, for which the growth inhibition is 8.7%.

Turning to `Cn1c(NCc2ccccc2)nc2c1c(=O)n(Cc1ccccc1)c(=O)n2C`, the growth inhibition was 39.1%.

In the case of `Cc1nn(C)cc1C1C2=C(CC(C)(C)CC2=O)OC2=C1C(=O)CC(C)(C)C2`, the growth inhibition is 1.38%.

In the case of `CCOc1ccc(C2=Nn3c(nnc3-c3ccccc3OC)SC2)cc1`, the growth inhibition is 66% (active).

For `CCCCCCc1cc2cc(-c3nnc(-c4ccccc4O)o3)c(=O)oc2cc1O`, the growth inhibition was 95% (active).

In the case of `COc1ccc(C(=O)CCN2CCCCCC2)cc1`, the growth inhibition was 2.68%.

In the case of `CN(CC(O)COc1ccc(OCC(O)CN(C)C2CCCCC2)cc1)C1CCCCC1` (configuration not stated), the growth inhibition was 50.1% (active).

Consider `C=CCn1c(=S)[nH]c2ccccc2c1=O`, for which the growth inhibition is 6.62%.

As for `COc1ccc(N2C(=O)CC(N(Cc3ccc(S(N)(=O)=O)cc3)C(C)=O)C2=O)cc1` (configuration not stated), the growth inhibition was 0.97%.

In the case of `CCOc1nc(-c2ccncc2)nc2ccccc12`, the growth inhibition is 10.3%.

Regarding `Clc1ccc(-c2nnc3sc(Cc4cccs4)nn23)c(Cl)c1`, the growth inhibition was 52.8% (active).

Take `CCCCOc1ccc(CSC(CC(=O)O)C(=O)O)cc1` (configuration not stated): the growth inhibition was -2.76%.

`COc1cc(-c2nn3c(-c4ccco4)nnc3s2)cc(OC)c1OC`: the growth inhibition was 0.05%.

`Oc1ccccc1CNn1cnnc1`: the growth inhibition is 7.07%.

Consider `CCN(CC)CCNC(=O)c1cc(S(C)(=O)=O)ccc1OC`, for which the growth inhibition was -4.61%.

With `CCc1cccc(C)c1N(C(=O)Cn1c(=O)[nH]c2ccccc21)C(C)COC` (configuration not stated), the growth inhibition was 17.6%.

Turning to `CCOc1ccc2nc(SCC(=O)Nc3ncccn3)[nH]c2c1`, the growth inhibition was -4.07%.

As for `O=C(Nc1ncccc1Cl)c1cccc(F)c1`, the growth inhibition is 7.47%.

Consider `CSC(=Nc1ccccc1)C1=C(O)COC1=O`, for which the growth inhibition is 3.6%.

Regarding `c1cncc(Oc2cccc(Oc3cccnc3)c2)c1`, the growth inhibition is 20.7%.

For the compound `CCOC(=O)N1CC=C2C(C#N)=C(N)C(C#N)(C#N)[C@H](c3cccs3)[C@H]2C1`, the growth inhibition was 8.61%.

As to `COc1ccc2c(C)nc(Nc3nc(C)cc(C)n3)nc2c1`, the growth inhibition is 2.87%.

Turning to `CCc1c(C(=O)O)[nH]c2ccc(Br)cc12`, the growth inhibition was 6.3%.

Take `COc1cccc(-c2nnc3sc(-c4ccco4)nn23)c1`: the growth inhibition is 11.9%.

On to `N#Cc1nc(-c2cccs2)oc1NCc1ccc2c(c1)OCO2`, for which the growth inhibition is 51.8% (active).

`O=C(Oc1ccccc1N1C(=O)CCC1=O)c1ccco1`: the growth inhibition is 6.54%.

As for `Cc1ccc(C(=O)NCC(C)(C)O)cc1`, the growth inhibition is 4.92%.

With `CCOc1ccc(/C(O)=C2/C(=O)C(=O)N(CCN(C)C)C2c2ccccc2)cc1Cl` (configuration not stated), the growth inhibition is -0.75%.

With `c1ccc2c(c1)[nH]c1c(N3CCSCC3)ncnc12`, the growth inhibition was 33.6%.

As for `CSc1nnc2n(C3CCCCC3)c(=O)c3c4c(sc3n12)CCCC4`, the growth inhibition is 6.35%.

With `CCSc1nnc(N(CCC#N)CCC#N)s1`, the growth inhibition was 4.31%.

In the case of `O=C(CSc1nc2ccccc2c(=O)n1CC1CCCCC1)N1CCOCC1`, the growth inhibition is 19.6%.

As for `N#Cc1nc(-c2cccs2)oc1NCc1ccccc1Cl`, the growth inhibition is 16.3%.

Take `COc1ccc(C2=Nn3c(nnc3-c3cccnc3)SC2)cc1OC`: the growth inhibition was 25%.

As to `COc1ccc(-c2nnc3sc(-c4ccccc4OC)nn23)cc1`, the growth inhibition is 4.96%.

In the case of `CCCCOc1ccc(-c2nnc(N)s2)cc1`, the growth inhibition is 21.4%.

With `CCc1nc(NC2CCCCC2)c(C#N)c2c1COC(C)(C)C2`, the growth inhibition is 46.1%.

For `Oc1c(Cl)cc(Cl)cc1Sc1cc(Cl)cc(Cl)c1O`, the growth inhibition was 82.9% (active).

Take `C=COC(=O)CSc1nc(-c2cccs2)ccc1C#N`: the growth inhibition is 5.33%.

As to `CC(C)(C#N)C(C)(C)c1nn[nH]n1`, the growth inhibition is -3.48%.

`Cn1c(=O)c2c(nc(NCc3ccc4c(c3)OCO4)n2Cc2ccccc2F)n(C)c1=O`: the growth inhibition was 43.4%.

In the case of `CCN1CCc2c(C#N)c(N3CCOCC3)nc(NCc3ccccc3)c2C1`, the growth inhibition is 23.9%.

Consider `CCOC(=O)c1[nH]c2ccccc2c1N=CN(CC)CC`, for which the growth inhibition was 1.27%.

With `CCCOc1cccc(C2C(C(=O)c3ccc(C)o3)=C(O)C(=O)N2CCCN(C)C)c1` (configuration not stated), the growth inhibition was 2.48%.
